From PubChem BioAssay (NCATS)
Activity calls are given as the source filed them. The call rests on the fitted dose curve; in most records, active means well fitted curve in the direction sought with a large enough effect; inconclusive means small, poorly fitted or top-dose-only effect, or another doubt; inactive means no such curve, though single readings can be large; an effect the other way counts as inactive or inconclusive.

Target: Alpha-galactosidase (Coffea arabica) (UniProt Q42656)
Experiment: Counterscreen for Glucocerebrosidase Inhibitors: qHTS Assay for Coffee Bean alpha-Galactosidase at pH 4.5 (AID 957)
Conditions: purified coffee bean alpha-galactosidase, fluorogenic substrate; series mostly up to 76.9 µM
In short: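 Green coffee bean enzyme (2 nM final) was incubated with compounds (0.7 nM to 77 uM) and 4-methylumbelliferyl alpha-D-galactopyranoside (80 uM final) in 50 mM citric acid, 0.005% Tween-20, pH 4.5, 20 min at room temperature; AC50 from Hill fits.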

Alpha-galactosidase (Coffea arabica), sequence (Q42656 whole entry, looked up): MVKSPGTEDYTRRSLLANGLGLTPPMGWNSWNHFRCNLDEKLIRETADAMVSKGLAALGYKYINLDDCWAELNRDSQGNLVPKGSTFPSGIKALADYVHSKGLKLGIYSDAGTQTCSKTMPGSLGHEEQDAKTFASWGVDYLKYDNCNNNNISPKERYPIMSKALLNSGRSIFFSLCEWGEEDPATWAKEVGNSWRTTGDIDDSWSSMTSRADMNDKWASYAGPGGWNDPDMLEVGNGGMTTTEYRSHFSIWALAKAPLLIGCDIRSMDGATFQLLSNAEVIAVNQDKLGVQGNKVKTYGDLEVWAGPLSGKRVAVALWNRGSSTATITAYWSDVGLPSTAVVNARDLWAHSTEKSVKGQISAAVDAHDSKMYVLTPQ

| Compound | outcome |
| --- | --- |
| CC[N+](CC)(CC)CC(=O)Nc1c(C)cccc1C | inactive |
| C/C(=C\c1ccc(C(=O)O)cc1)c1ccc2c(c1)C(C)(C)CCC2(C)C | inactive |
| CN1CCc2ccccc2Cc2[nH]c3ccccc3c2CC1 | inactive |
| COc1ccccc1N1CCN(CCN2C(=O)CC3(CCCC3)CC2=O)CC1 | inactive |
| N=C(N)c1ccc(N)cc1 | inactive |
| O=C(c1cc(O)c(O)c([N+](=O)[O-])c1)c1ccccc1F | inactive |
| NCCNS(=O)(=O)c1cccc2c(Cl)cccc12 | inactive |
| CC(=O)N[C@@H](Cc1c[nH]c2ccccc12)C(=O)OCc1cc(C(F)(F)F)cc(C(F)(F)F)c1 | inactive |
| CSC(=N)N | inactive |
| Cn1c(=O)c2[nH]c(-c3ccc(S(=O)(=O)O)cc3)nc2n(C)c1=O | inactive |
| O=C(O)[C@@H]1C[C@@H](C(=O)O)N1 | inactive |
| c1ccc(-c2ccccn2)nc1 | inactive |
| COc1ccc2c(c1)c(CC(=O)O)c(C)n2C(=O)c1ccccc1 | inactive |
| COc1cc2c(CCNC(C)=O)c[nH]c2cc1Cl | inactive |
| COc1cc2c(CCNC(C)=O)c[nH]c2cc1O | inactive |
| C[C@H](O)C(=O)C1=Nc2c(nc(N)[nH]c2=O)NC1 | inactive |
| NC(=O)C(=O)O | inactive |
| O=C(O)c1ccccc1Nc1cccc(OCc2ccc3ccccc3n2)c1 | inactive |
| O=c1ccc2c(OCCCCc3ccccc3)c3ccoc3cc2o1 | inactive |
| C[C@@H]1C(=O)NC2=Nc3cccc(Cl)c3CN21 | inactive |

| Compound | outcome |
| --- | --- |
| O=C(O)C1=CCCNC1 | inactive |
| O=C(O)c1ccccc1Nc1ccccc1 | inactive |
| CNCCNS(=O)(=O)c1cccc2cnccc12 | inactive |
| CC(C)NC[C@H](O)c1ccc(O)c(O)c1 | inactive |
| NC(N)=NC(N)=Nc1cccc(Cl)c1 | inactive |
| CCCn1c(=O)c2[nH]c(C3CCCC3)nc2n(CCC)c1=O | inactive |
| O=C(O)c1cc(=O)c2ccccc2[nH]1 | inactive |
| COc1ccc(C(=O)NCc2cccnc2)cc1C(=O)NCc1cccnc1 | inactive |
| CC1(C)CCC2=C(O1)c1ccccc1C(=O)C2=O | inactive |
| COc1cc(/C=C(\C#N)C(=O)c2ccc(O)c(O)c2)cc(I)c1O | inactive |
| O=C(O)CC[C@@H](C(=O)O)N1C(=O)c2ccccc2C1=O | inactive |
| O=c1[nH]c(=O)c2nc3ccccc3nc2[nH]1 | inactive |
| CN(C)c1nc(N)c(C(=O)N=C(N)N)nc1Cl | inactive |
| COCc1nc2c([nH]1)c(=O)n(C)c(=O)n2CC(C)C | inactive |
| Oc1ccc(Cn2cc[nH]c2=S)cc1 | inactive |
| N=c1c[n+](N2CCOCC2)[n-]o1 | inactive |
| c1ccc2nc(C3=NCCN3)ccc2c1 | inactive |
| O=[N+]([O-])c1cccc2cn[nH]c12 | inactive |
| CCCCN1CCC(n2c(=O)[nH]c3ccccc32)CC1 | inactive |
| NC1(C(=O)O)CC1 | inactive |

Target: Alpha-galactosidase (Coffea arabica) (UniProt Q42656)
Experiment: Counterscreen for Glucocerebrosidase Inhibitors: qHTS Assay for Coffee Bean alpha-Galactosidase at pH 5.9 (AID 998)
Conditions: coffee bean alpha-galactosidase enzyme assay; series mostly up to 76.9 µM
In short: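 Green coffee bean enzyme (2 nM) with 4-methylumbelliferyl alpha-D-galactopyranoside (80 uM) in 50 mM citric acid, 0.005% Tween-20, pH 5.9, 20 min at room temperature; compounds 0.7 nM–77 uM. Stopped at pH 10, fluorescence Ex365/Em440; Hill-fit AC50.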

| Compound | outcome |
| --- | --- |
| CC[N+](CC)(CC)CC(=O)Nc1c(C)cccc1C | inactive |
| C/C(=C\c1ccc(C(=O)O)cc1)c1ccc2c(c1)C(C)(C)CCC2(C)C | inactive |
| CN1CCc2ccccc2Cc2[nH]c3ccccc3c2CC1 | inactive |
| COc1ccccc1N1CCN(CCN2C(=O)CC3(CCCC3)CC2=O)CC1 | inactive |
| N=C(N)c1ccc(N)cc1 | inactive |
| O=C(c1cc(O)c(O)c([N+](=O)[O-])c1)c1ccccc1F | inactive |
| NCCNS(=O)(=O)c1cccc2c(Cl)cccc12 | inactive |
| CC(=O)N[C@@H](Cc1c[nH]c2ccccc12)C(=O)OCc1cc(C(F)(F)F)cc(C(F)(F)F)c1 | inactive |
| CSC(=N)N | inactive |
| Cn1c(=O)c2[nH]c(-c3ccc(S(=O)(=O)O)cc3)nc2n(C)c1=O | inactive |
| O=C(O)[C@@H]1C[C@@H](C(=O)O)N1 | inactive |
| c1ccc(-c2ccccn2)nc1 | inactive |
| COc1ccc2c(c1)c(CC(=O)O)c(C)n2C(=O)c1ccccc1 | inactive |
| COc1cc2c(CCNC(C)=O)c[nH]c2cc1Cl | inactive |
| COc1cc2c(CCNC(C)=O)c[nH]c2cc1O | inactive |
| C[C@H](O)C(=O)C1=Nc2c(nc(N)[nH]c2=O)NC1 | inactive |
| NC(=O)C(=O)O | inactive |
| O=C(O)c1ccccc1Nc1cccc(OCc2ccc3ccccc3n2)c1 | inactive |
| O=c1ccc2c(OCCCCc3ccccc3)c3ccoc3cc2o1 | inactive |
| C[C@@H]1C(=O)NC2=Nc3cccc(Cl)c3CN21 | inactive |

| Compound | outcome |
| --- | --- |
| O=C(O)C1=CCCNC1 | inactive |
| O=C(O)c1ccccc1Nc1ccccc1 | inactive |
| CNCCNS(=O)(=O)c1cccc2cnccc12 | inactive |
| CC(C)NC[C@H](O)c1ccc(O)c(O)c1 | inactive |
| NC(N)=NC(N)=Nc1cccc(Cl)c1 | inactive |
| CCCn1c(=O)c2[nH]c(C3CCCC3)nc2n(CCC)c1=O | inactive |
| O=C(O)c1cc(=O)c2ccccc2[nH]1 | inactive |
| COc1ccc(C(=O)NCc2cccnc2)cc1C(=O)NCc1cccnc1 | inactive |
| CC1(C)CCC2=C(O1)c1ccccc1C(=O)C2=O | inactive |
| COc1cc(/C=C(\C#N)C(=O)c2ccc(O)c(O)c2)cc(I)c1O | inactive |
| O=C(O)CC[C@@H](C(=O)O)N1C(=O)c2ccccc2C1=O | inactive |
| O=c1[nH]c(=O)c2nc3ccccc3nc2[nH]1 | inactive |
| CN(C)c1nc(N)c(C(=O)N=C(N)N)nc1Cl | inactive |
| COCc1nc2c([nH]1)c(=O)n(C)c(=O)n2CC(C)C | inactive |
| Oc1ccc(Cn2cc[nH]c2=S)cc1 | inactive |
| N=c1c[n+](N2CCOCC2)[n-]o1 | inactive |
| c1ccc2nc(C3=NCCN3)ccc2c1 | inactive |
| O=[N+]([O-])c1cccc2cn[nH]c12 | inactive |
| CCCCN1CCC(n2c(=O)[nH]c3ccccc32)CC1 | inactive |
| NC1(C(=O)O)CC1 | inactive |
